Source: the OligoGym collection

target: NTRK3; test: pooled miR-30 sensor sort-seq; sequence = guide strand; settings: shRNA
Further: reference of the scale not given here.

Sequence | sensor-assay potency score (higher = more potent)
TAGACAGTGAGGGCAACACTGG | -1.18
TTAATGTGCTGCACATACGTGT | 0.37
TAGAGCTCCATGTCCACGGCGT | 0.00985
TTTGTAGATCTCCTTGATGTTC | -1.01
TTCACTAGCAGATTCGCTCCAA | 0.574
TAGACATCTCTGGACATGCCGA | -0.718
TCTCTGTAGTGAACTTCCGGTA | -0.729
TAGAACTTGACAATGTGCTCAT | 0.762
TTGACAGGTTTATATAACGCAA | -0.787
TTGTGGGTCACAGTGATAGGAG | -0.852

target: NUDT12; test: as above; settings: shRNA

Sequence | sensor-assay potency score (higher = more potent)
TATATCTGTGTAGTTCAGCTGA | 0.275
TATTATTACATTCATTTCCAGT | -0.883
TAATAGTATGCTTTTCTCCTTC | 0.381
TTAACTTGGCAATATCTCCTTC | 0.732
TATATTGACAACTTAAAGGTAA | -0.0673
TTTCTCTAGAATCTTACTGATT | -0.991
TTAAATATGTAAATCTGCCTGG | 0.199
TTAATTTCTGTAGACACTGCTA | 0.0613
TTTTGCTTTCTCTAGAATCTTA | 0.0347
TAGTAAATTAGCTATATGCTTA | -0.516
TTTAACATTATGAAAACCTGGA | 0.224

target: NUDT17; test: as above; settings: shRNA

Sequence | sensor-assay potency score (higher = more potent)
AGCAAGACAGTCTTGTCGCTGG | -0.353
TTCTCGAAGCCCTCCGTCCAGC | -1.17
TGTTCCATTCTTCCTTTGCTGG | -1.04
TTGTCCTCTGCCATGGTTGGGA | -0.492
TTCCACTGCAAGGACAGAGGGT | -0.741
TTTGGGTTTGGTTGGATCCGGG | -0.403
TAGCAAGACAGTCTTGTCGCTG | -0.0193
TTAGCAAGACAGTCTTGTCGCT | 0.135
TCTCTGTCCCATCCTCTGCGGC | -1.35
TTGAGGGCAAACTTGGTTCCAG | -0.0646
TAAGCTGCACTTTTACACGGTG | -0.247
ATACAGAACAATGTGATGGTAT | 0.6

target: NUDT18; test: as above; settings: shRNA

Sequence | sensor-assay potency score (higher = more potent)
TAGTTCAACCAGGTGCAGGATG | -0.826
TCCTCCATCACCTTCCACCAAG | -1.79
TAGCTCTTGGGGCAGAATGAGA | -1.69
TGTCTCGGGCTCACAGTGCAGC | -1.13
TTGATCTCCACCACCAAGTGGT | 0.0788
AACTTTTGGGGGTTCATCCTGG | -0.225
ATCACTGTGATCTCGGCCCAGG | -0.975
